In PubChem BioAssay (Tox21):
Inconclusive results are not listed. Where a call stands in place of a potency, no number is given. The source made the active and inactive calls. Calls follow the shape of the dose curve; as a rule, active = well fitted activation curve with a large enough effect in the signal ratio in the repeat runs (not every such curve was filed as active); inconclusive = weak or mixed curves, or effect the other way; inactive = no such curve, though single readings can be large or run the other way; the % refers to the signal ratio.
Potency is read from the fitted curve at half-maximal effect.

Test: qHTS assay for small molecule agonists of the antioxidant response element (ARE) signaling pathway (AID 743202)
Settings: HepG2 ARE-bla reporter, beta-lactamase FRET, 16 h; series mostly up to 73.3 µM
Source text: U.S. Tox21 Program National Center for Advancing Translational Sciences [NCATS] NIH Chemical Genomics Center [NCGC] U.S. Environmental Protection Agency [EPA] National Institutes of Environmental Health Sciences [NIEHS] National Toxicology Program [NTP] U.S. Food and Drug Administration [FDA] Tox21 Assay Overview: Oxidative stress has been implicated in the pathogenesis of a variety of diseases ranging from cancer to neurodegeneration. The antioxidant response element (ARE) signaling pathway plays an important role in the amelioration of oxidative stress. The CellSensor ARE-bla HepG2 cell line (Invitrogen) can be used for analyzing the Nrf2/antioxidant response signaling pathway. Nrf2 (NF-E2-related factor 2) and Nrf1 are transcription factors that bind to AREs and activate these genes. The CellSensor ARE-bla Hep G2 cell line contains a beta-lactamase reporter gene under control of the Antioxidant Response Element (ARE) stably integrated into HepG2 cells. The activation of the report gene under culture conditions can be detected by fluorescence intensity. This cell line has been used to screen the Tox21 10K compound library to identify agonists that induce oxidative stress.
Tox21 Assay Protocol Summary: The ARE-bla cells were dispensed at 2,000 cells/5 ul/well in 1536-well black wall/clear bottom plates using a Multidrop dispenser. After the assay plates were incubated at a 37 C/5% CO2 incubator for 5 hours, 23 nL of compounds dissolved in DMSO, positive controls or DMSO only was transferred to the assay plate by a pin tool. The plates were incubated at 37 C for 16 hours. After 1 uL of LiveBLAzer B/G FRET substrate was added using a Flying Reagent Dispenser, the plates were incubated at room temperature for 2 hours, and fluorescence intensity was measured by an Envision plate reader.
In the case of NCCCCCC(=O)O, the Potency is reported as “inactive”.
In the case of COC(=O)/C=C/c1ccccc1, the Potency is reported as “inactive”.
For Cc1ccc(-c2cc(C(F)(F)F)nn2-c2ccc(S(N)(=O)=O)cc2)cc1, the Potency was 26.6 µM (active).
With CCCCC/C=C/CC1CC(=O)OC1=O (stereo not given) the Potency was “inactive”.
With NC12CC3CC(CC(C3)C1)C2 the Potency was “inactive”.
For CNC1(C)C2CCC(C2)C1(C)C (stereo not given), the Potency was “inactive”.
In the case of CCCCCCCCCCCCCCCCCl, the Potency is reported as “inactive”.
With C=CS(=O)(=O)O the Potency was “inactive”.
With CC(C)CCOCc1ccccc1 the Potency was “inactive”.
For C=C(C)C(=O)O, the Potency was “inactive”.
With COc1cc(C(=S)N2CCOCC2)ccc1O the Potency was “inactive”.
In the case of Nc1nc2ccccc2[nH]1, the Potency is reported as “inactive”.
For O, the Potency was “inactive”.
In the case of CC(C)(C)c1ccccc1, the Potency is reported as “inactive”.
In the case of Nc1cc(S(=O)(=O)O)cc2cc(S(=O)(=O)O)cc(O)c12, the Potency is reported as “inactive”.
With CCCCN(CCO)CCCC the Potency was “inactive”.
In the case of CCC(=O)/C=C/C1C(C)=CCCC1(C)C (stereo not given), the Potency is reported as “inactive”.
With Cc1cccc(O)c1C the Potency was “inactive”.
With O=c1n(CC2CO2)c(=O)n(CC2CO2)c(=O)n1CC1CO1 (stereo not given) the Potency was 4.33 µM (active).
With COc1nc(C)nc(Cl)c1NC1=NCCN1 the Potency was “inactive”.
In the case of CCCN[C@H]1CCc2nc(N)sc2C1, the Potency is reported as “inactive”.
In the case of CCN1CCCC1CNC(=O)c1cc(S(=O)(=O)CC)c(N)cc1OC (stereo not given), the Potency is reported as “inactive”.
For O=C(O)CCc1ccccc1, the Potency was “inactive”.
In the case of Cc1cccc([N+](=O)[O-])c1C(=O)O, the Potency is reported as “inactive”.
For CCOc1ccc2c(c1)C(C)=CC(C)(C)N2, the Potency was 61.1 µM (active).
With CCCCCCCCCCCC[N+](C)(C)C the Potency was 8.61 µM (active).
For O=C1NCC2(CCN(CCc3ccccc3)CC2)O1, the Potency was “inactive”.
With Cc1cc(C2(c3cc(C)c(O)cc3C)OS(=O)(=O)c3ccccc32)c(C)cc1O the Potency was “inactive”.
With c1ccc2n[nH]nc2c1 the Potency was “inactive”.
In the case of CCOC(=O)C(C)C(C)=O (stereo not given), the Potency is reported as “inactive”.
For O=C(Oc1ccccc1)c1ccccc1O, the Potency was “inactive”.
For NC(=Nc1ccccc1)Nc1ccccc1, the Potency was 13.3 µM (active).
In the case of C=CC(=O)OCCCCCCOC(=O)C=C, the Potency is reported as 10.9 µM (active).
With NCCO the Potency was “inactive”.
For CC(C)(C)NC(=O)[C@@H]1CN(Cc2cccnc2)CCN1C[C@@H](O)C[C@@H](Cc1ccccc1)C(=O)N[C@H]1c2ccccc2C[C@H]1O, the Potency was “inactive”.
In the case of c1ccc2cc3c(ccc4ccccc43)cc2c1, the Potency is reported as 6.11 µM (active).
In the case of O=C(Cl)c1cccc(C(=O)Cl)c1, the Potency is reported as “inactive”.
With CCN(CC)C(=O)Nc1ccc(OCC(O)CNC(C)(C)C)c(C(C)=O)c1 (stereo not given) the Potency was “inactive”.
With OCCN1CCNCC1 the Potency was “inactive”.
For c1ccc2c(c1)CCCC2C1=NCCN1 (stereo not given), the Potency was “inactive”.
